D2 antagonist: antagonists of human D2 dopamine receptor. P14416. HEK293 TREx D2 cells, calcium flux, dopamine EC80. inhibition, % at 10 µM. hit rate 2% among 340,000; in the data active = inhibition above about 30%; inactive = below that, where a call was filed; also: 0% is about no effect
Target sequence (P14416 whole entry, looked up): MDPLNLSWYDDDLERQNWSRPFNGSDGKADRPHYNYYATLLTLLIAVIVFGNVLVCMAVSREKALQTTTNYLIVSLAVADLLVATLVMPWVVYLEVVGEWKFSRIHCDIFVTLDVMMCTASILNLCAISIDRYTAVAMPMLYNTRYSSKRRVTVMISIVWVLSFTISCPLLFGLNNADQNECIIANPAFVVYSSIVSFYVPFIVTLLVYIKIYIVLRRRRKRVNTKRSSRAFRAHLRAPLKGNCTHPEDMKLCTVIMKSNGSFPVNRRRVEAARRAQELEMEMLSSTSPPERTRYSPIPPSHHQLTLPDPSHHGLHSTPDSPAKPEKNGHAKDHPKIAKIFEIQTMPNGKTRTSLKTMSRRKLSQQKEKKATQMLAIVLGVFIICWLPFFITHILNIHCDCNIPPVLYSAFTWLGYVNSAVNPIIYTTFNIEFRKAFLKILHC
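Calcium mobilization kinetics were recorded at 1 s intervals in tetracycline-induced HEK293 T-REx D2 cells, first for 180 s after compound addition and then 180 s after EC80 dopamine.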
D2 PAM-1: potentiates the human D2 dopamine receptor allosterically | P14416 | DiscoveRx D2 beta-arrestin cells, luminescence, 90 min; 100% = 57 uM dopamine signal | potentiation, % (no concentration beside the values) | hit rate 0.23% among 360,000; in the data active = potentiation above about 50%
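PathHunter D2 cells, attached overnight at 37 deg C, received compound in DMSO plus dopamine at EC20 (50 nM final) for 90 min at 37 deg C. Beta-arrestin recruitment was read as luminescence after 1 h with detection reagent at ambient temperature.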
D2 ag-1: activates the human D2 dopamine receptor; hit rate 0.084% among 360,000; DiscoveRx PathHunter D2 beta-arrestin, luminescence, 90 min; 100% = 57 uM dopamine signal; P14416; activation, % (test concentration not listed); in the data active = activation above about 40%
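DiscoveRx PathHunter D2 beta-arrestin cells (2,100/well) attached overnight, then compound-stimulated 90 min at 37 C in HBSS/10 mM HEPES/0.1% Tween-20 buffer; beta-galactosidase complementation read by luminescence after 1 h at ambient temperature. Dopamine 57 uM final (EC100) as control.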
D2 PAM-2: positively modulates the human D2 dopamine receptor allosterically | P14416 | HEK293 T-REx D2, calcium flux, EC20 dopamine potentiation | potentiation, % at 10 µM | hit rate 0.34% among 340,000 | AID 485347;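 active = potentiation over 3 SD above the plate norm, cut at about 30% in these data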; also: 0% is about no effect
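Cells plated with tetracycline inducer and held overnight at 30 C; calcium dye loaded 30–90 min at room temperature; baseline taken, compound added and read 180 s; EC20 dopamine then added and read 180 s.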
D2 ag-2: agonists of human D2 dopamine receptor | P14416 | AID 485358 | HEK293 T-REx D2 cells, calcium flux agonist mode | activation, % at 2 µM | hit rate 0.53% among 340,000;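 active = activation over 3 SD above normal in the single-dose calcium agonist read, cut at about 30% in these data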; also: 0% is about no effect
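Agonism scored from kinetic calcium signal (1 read/sec, 180 s) following compound pin transfer, after a 10 s baseline. Cells: HEK293 Trex line expressing inducible D2 receptor coupled to calcium, dye-loaded after overnight culture at 30 C.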
An asterisk follows results filed as active; / = no result given. Rows were chosen to be rich in hits. Some 2.4% of all compounds tested hit in one or more screens of this group.

SMILES	D2 antagonist	D2 PAM-1	D2 ag-1	D2 PAM-2	D2 ag-2
CCCn1c(N)c(NCCN2CCOCC2)c(=O)n(CC(=O)NCc2ccccc2)c1=O	33*	-1	-3	3	1
CN(C)CCCCOc1ccccc1-c1ccccc1	71*	-21	-1	-28	4
CCN(c1ccccc1C)S(=O)(=O)c1cc2c3c(c1)CCN3C(=O)CC2	/	9	1	-3	/
CCC(=O)N1CCc2cc(OC)c(OC)cc2C1COc1ccc(C(=O)OC)cc1 (configuration not stated)	-5	-2	-2	40*	0
Cc1ccc(CNC(=O)c2ccc(Nc3nc4ccccc4n4nnnc34)cc2)cc1	/	/	/	-3	1
Cc1cn([C@H]2C[C@H](O)[C@@H](CNCc3cnc(N4CCOCC4)nc3)O2)c(=O)[nH]c1=O	/	3	-8	/	/
COC(=O)c1cc(S(=O)(=O)NCC2CCN(CCc3cccs3)CC2)c[nH]1	-17	-30	-2	-18	1
Oc1ccc(/C=N/Nc2ccc(Cl)nn2)c(O)c1O	6	15	50*	-6	1
O=C(CSc1ccccc1)NNC(=O)c1ccncc1	57*	1	0	5	1
CCC(C)NC(=O)CN1C(=O)COc2ccc(S(=O)(=O)N3CCOCC3)cc21 (configuration not stated)	44*	3	-1	-9	0
Oc1ccc2ccccc2c1CNn1cnnc1	33*	-3	1	-7	0
CCOc1ccc(NC(=O)c2oc3ccccc3c2NC(=O)c2ccc(OC)cc2OC)cc1	/	/	/	0	0
CCc1nnc(NC(=O)CN2CCN(c3nc(-c4ccccc4)cs3)CC2)s1	32*	1	3	-1	0
COc1ccc(C2(C)NC(=O)N(CC(=O)Nc3cccnc3Cl)C2=O)cc1 (configuration not stated)	-5	-10	-8	-13	1
COc1ccccc1CNC(=O)c1cc(-c2ccccc2)n[nH]1	/	/	/	5	/
CCOC(=O)N1CCC(N2CCCC(C(=O)c3cccc(OC(C)C)c3)C2)CC1 (configuration not stated)	18	-5	-1	12	-2
CCN(CC)S(=O)(=O)c1cccc(NC(=O)COC(=O)C2=COCCO2)c1	30*	-10	0	-4	0
Cc1cc(NC(=O)C(C)C)cc(-c2nc3ncccc3o2)c1O	/	/	/	/	-1
C=CCC(NCc1ccccc1)c1ccco1 (configuration not stated)	-13	2	-3	41*	0
COc1ccc(-c2cccc(NS(=O)(=O)c3cc(C)c(Cl)cc3C)c2)nn1	/	/	/	1	2
CCOc1ccccc1CNC(=O)c1ccc2c(c1)N(Cc1ccc(C)cc1)CCS2	/	/	/	-4	0
CCN(CC)C(=O)Cn1c(=O)n(CC(=O)N2CCCCC2)c(=O)c2sccc21	33*	6	-2	-1	0
CCOc1ccc(NC(=O)Cn2c(=O)n(Cc3ccc(C(=O)NCc4ccc(C)cc4)cc3)c(=O)c3ccccc32)cc1	/	/	/	3	0
Cc1cc(/C=C2/C(=O)N(C)C(=S)N2C)ccc1N1CCCC1	26	3	1	-1	32*
Cn1nnnc1Sc1ccc([N+](=O)[O-])cc1Cl	-18	19	7	2	1
SMILES	D2 antagonist	D2 PAM-1	D2 ag-1	D2 PAM-2	D2 ag-2
O=C(c1ccc(Cl)cc1)C1CCN(Cc2ccccc2)CC1	81*	-78	-3	-29	-1
CC(=O)c1cccc(NS(=O)(=O)c2ccc(N/C=C/C(=O)c3ccc(F)cc3)cc2)c1	/	-2	1	/	/
CC(=O)NC1=NN(C(C)=O)C(C)(CS(=O)(=O)c2ccc3ccccc3c2)S1 (configuration not stated)	39*	-25	-2	4	0
CCCCNC(=O)c1cc2c(C)cc(C)cc2[nH]1	34*	-23	-2	-24	-2
CCS(=O)(=O)Nc1cccc(C2=NN(S(=O)(=O)c3ccc(F)cc3)C(c3cccs3)C2)c1 (configuration not stated)	4	-6	-2	-1	4
COc1ccc(NC(=O)CCCN2C(=O)C3C4C=CC(C4)C3C2=O)c(OC)c1 (configuration not stated)	35*	5	-2	17	0
OCC[C@@H]1C[C@@H](O)[C@H](O)[C@]2(OCCCc3ccccc32)O1	-10	-2	-1	-2	1
COc1cc2ccccc2nn1	-5	-6	-2	12	1
CCOC(=O)c1ccc(NC(=O)c2cnn(-c3ccc(C)cc3C)c2C2CCN(C(=O)OC(C)(C)C)CC2)cc1	/	/	/	-1	1
O=C(NCCCN1CCN(CCCNC(=O)c2cccc(Cl)c2)CC1)c1cccc(Cl)c1	2	-24	-2	-11	-1
CNS(=O)(=O)c1cn(CC(=O)N2CCN(c3ccc(C)cc3C)CC2)cc1S(=O)(=O)NC	/	/	/	2	-1
O=C(CSc1nnc(-c2ccccc2)c(-c2ccccc2)n1)NCc1ccco1	40*	-3	-3	7	0
COc1ccc(C(CNC(=O)c2cccc(S(=O)(=O)Nc3ccccc3OC)c2)N2CCCC2)cc1 (configuration not stated)	-8	-34	0	-29	1
O=C(C1CCC(CNS(=O)(=O)c2cccc3cccnc23)CC1)N1CCCC1 (configuration not stated)	11	-3	1	-4	-2
CN(/N=C/c1ccc(-c2ccc([N+](=O)[O-])cc2)o1)c1ccccc1	8	0	0	10	30*
Cc1cc(C)c2c(c1)[C@@H]1C=CC[C@@H]1[C@H](c1ccc(S(=O)(=O)N3CCOCC3)cc1)N2	35*	-5	-2	2	0
Cc1ccc(N2CCN(S(=O)(=O)c3ccc(Cl)c4ccccc34)CC2)c(C)c1	/	/	/	11	0
Cc1cccc(C(=O)N(Cc2ccco2)Cc2ccccc2F)c1	/	/	/	12	-1
COc1ccccc1NC(=O)CSc1oc(-c2ccco2)nc1S(=O)(=O)c1ccc(C)cc1	/	/	/	-12	-1
Cc1ccccc1NC(=O)CN(C)S(=O)(=O)c1cccc2nsnc12	/	/	/	7	/
COc1ccc2c(c1)C(C)CC(C)(C)N2C(=O)Nc1ccccc1 (configuration not stated)	54*	-2	1	-3	1
Cc1ccccc1-c1noc(-c2ccc(O)cc2)n1	46*	13	3	-9	0
N/C(=N\c1nc2c(c(=O)[nH]1)CCC2)Nc1ccccc1	30*	-1	2	-5	0
CC1(C)C=C(c2ccc(C=O)s2)CC(C)(C)N1	34*	-13	-1	6	0
CCN(CC)S(=O)(=O)c1nnc(NC(=O)COc2ccc(Cl)cc2)s1	/	/	/	3	0
O=C(NCc1cccnc1)c1cn(-c2ccccc2)nc1-c1ccccc1	44*	-22	-5	-26	-1
Cc1cccc(NC(=O)c2ccc(CN3CC(=O)N4CCCCC4C3=O)cc2)c1C (configuration not stated)	/	/	/	-2	1

Assay outcomes: PubChem BioAssay, National Center for Advancing Translational Sciences (NCATS)
